Compound activity: PubChem BioAssay, several laboratories
An excerpt weighted towards active compounds, which were near 1.2% of everything screened.
SARS 3CLpro inh – SARS-CoV 3CLpro protease inhibitors, primary screen, biochemical, quenched FRET. AID 1706, 2009. Replicase polyprotein 1ab (Severe acute respiratory syndrome coronavirus), P0C6X7. hit rate 0.14% among 290,000. inhibition, % at 6 µM. recombinant SARS-CoV 3CLpro, quenched FRET peptide cleavage; in the data active means inhibition above about 12%
PrP 5UTR inh – inhibition of PrP 5' UTR reporter expression | cell-based PrP 5' UTR mRNA reporter, plate reader | inhibition, % (concentration not given with the values) | hit rate 0.35% among 340,000; in the data active means inhibition above about 52%; further: 0 = median of the neutral control wells
SSB-PriA inh – inhibitors of Klebsiella pneumoniae PriA binding to SSB C-terminal tail, primary screen, biochemical, AlphaScreen. PriA–SSB C-terminal tail interaction (Klebsiella pneumoniae). AlphaScreen SSBct-PriA binding, biotinylated peptide. inhibition, % at 33 µM. hit rate 0.6% among 430,000. AID 1272365, 2023; in the data active means inhibition mostly above about 37%, no sharp cut-off; inactive means mostly below about 20%;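 further: plate controls were negative control peptide for no effect and reference peptide for full effect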
BJeLR viability – MLPCN primary cell-based screen for lethality selective to Ras in HRASV12 cells | BJeLR (HRASV12) viability, CellTiter-Glo ATP luminescence, 48 h | inhibition, % (no concentration beside the values) | hit rate 0.17% among 300,000; in the data active means inhibition above about 50%
PrPC surface inh – inhibitors of human cell surface prion protein PrPC, primary screen, cell-based, TR-FRET; Major prion protein (Homo sapiens), P04156; inhibition, % at 13.8 µM; TR-FRET read-out; hit rate 0.43% among 370,000; in the data active means inhibition above about 24%; further: 0% = median of the test wells and 100% = reference compound wells
* hit, by the source's call; . = no result given; ! = not confirmed by another sample.

SMILES | SARS 3CLpro inh | PrP 5UTR inh | SSB-PriA inh | BJeLR viability | PrPC surface inh
NC(=O)CN1C(=O)C(O)(CC(=O)c2ccccc2O)c2ccccc21 (stereo not given) | 16* | -17 | -5 | -15 | -33
CCOC(=O)c1c(N=CN(C)C)sc(C=NNc2ccccc2)c1-c1ccc(Cl)cc1 | . | . | -28 | . | .
CCc1cc(=O)[nH]c(-n2nc(C)cc2N)n1 | . | . | 93* | . | .
COc1ccc(Cl)cc1NC(=O)CN1CCN(c2ccccc2F)CC1 | . | . | -8 | . | .
Nc1ccc(N=Nc2ccccc2)c(N)n1 | 2 | -38 | 56* | 0 | -27
COc1ccc(C=NNC(=O)COc2ccc(Cl)cc2Cl)c(C(=O)O)c1OC | . | . | -3 | . | .
COc1cccc(CNCCc2c[nH]c3ccccc23)c1OCc1ccccc1 | 1 | -3 | 45* | 6 | -6
O=C(/C=C/c1ccc(F)cc1)NNC(=O)CCN1CCN(Cc2ccccc2)CC1 | 4 | -7 | -14 | 55* | -12
CN1CCN(NC(=O)CSc2cccc3cccnc23)CC1 | . | . | 91* | . | .
COc1cc(/C=C(\C#N)C(=O)NC2CCCCC2C)ccc1OS(=O)(=O)c1ccc(C)cc1 (stereo not given) | 6 | -16 | -4 | 84* | -2
Cc1ccc(-c2nc3ccccn3c2NCc2ccc3c(c2)OCO3)cc1 | 3 | -61 | 45* | -20 | 5
CC(C)[C@H](NC(N)=O)C(=O)NCCc1ccc(Cl)cc1 | -1 | -14 | 39* | 1 | 0
NC(=O)Cn1nc(C2CC2)c2cnn(-c3cccc(Cl)c3)c2c1=O | . | . | -24 | . | .
CCCN1CCCc2cc(CCNS(=O)(=O)c3ccc(C)c(C)c3)ccc21 | . | . | 61* | . | .
CN(O)/C=c1/ccc2c(n1)C(=O)C=CC=2 | 3 | -10 | . | -12 | -9
CCCCn1c(NS(=O)(=O)c2ccc(F)cc2)c(S(=O)(=O)c2ccc(C)cc2)c2nc3ccccc3nc21 | . | . | 56* | . | .
CCCN1CCCc2cc(CCNS(=O)(=O)c3ccccc3F)ccc21 | . | . | 50* | . | .
Cc1cc(C(=O)Nc2nc(-c3ccccn3)cs2)on1 | . | . | 94* | . | .
Cc1cc(=O)[nH]c(NN=Cc2c(O)n(-c3ccccc3)c(=O)c3ccccc23)n1 | . | . | 85* | . | .
O=C(CN1CCN(CC(O)C2CC2)CC1)NC1CCCCC1 (stereo not given) | . | . | -12 | . | .
COc1ccc(CCNC(=O)C2CC2)cc1 | . | -10 | -7 | 3 | 1
COc1ccc(CCNC(=O)C2CN(C(C)=O)C2)cc1 | . | . | 1 | . | .
CN(C)C(=O)Cn1cc(-c2ccc(F)cc2)cn1 | . | . | 38* | . | .
COC(=O)[C@@H]1C[C@H]2CC[C@H](O)C[C@H]2N1Cc1ccc(C(C)(C)C)cc1 | . | -12 | 101* | -10 | 0
CC(C)Oc1ccccc1C=NNc1ccccc1[N+](=O)[O-] | . | . | 82* | . | .
SMILES | SARS 3CLpro inh | PrP 5UTR inh | SSB-PriA inh | BJeLR viability | PrPC surface inh
COc1nn(C)cc1C(=O)N1CCC(C(=O)NCCC(c2ccccc2)c2ccccc2)CC1 | . | . | -2 | . | .
Cc1nnc(NC(=O)c2c[nH]c(=O)n(Cc3ccco3)c2=O)s1 | . | . | -34 | . | .
Cc1ccc(S(=O)(=O)N=C2C=C(Nc3ccc(O)cc3)C(=O)c3ccccc32)cc1 | . | . | 64* | . | .
CN1CCC(CNS(=O)(=O)c2ccc(Br)cc2)CC1 | . | . | 5 | . | .
Cc1noc(C)c1C(=O)N1CC(n2ccnn2)C1 | . | . | -3 | . | .
CCCCCCCCCCCCCCSCc1ccc(O)c2ncccc12 | . | . | 57 | . | .
Cc1ccc(S(=O)(=O)c2ccc([N+](=O)[O-])o2)cc1 | . | -20 | -6 | . | 82*
Cc1cc(-n2c(SCC(=O)NCCC3=CCCCC3)nc3n[nH]c(C)c3c2=N)ccc1Cl | 3 | 7 | 2 | 59* | 7
c1ccc(-c2nn[nH]n2)nc1 | 0 | -25 | 107*! | -9 | -5
CNC(=O)c1cc2cc(Cl)ccc2oc1=O | . | . | 4 | . | .
COc1ccccc1NC(=O)CSc1nnc(-c2ccccc2)n1Cc1ccco1 | . | . | 55* | . | .
CC1CCc2c(sc3nc(C(C)(C)C)nc(N4CCN(C(=O)CCl)CC4)c23)C1 (stereo not given) | 6 | -9 | 11 | 85* | -9
CCN(CCNC(=O)C1CCN(Cc2nc(-c3ccc(Cl)cc3)oc2C)CC1)c1ccccc1 | -6 | 2 | 46* | 3 | -5
CN(C)CCCN(C(=O)c1cc2cc([N+](=O)[O-])ccc2s1)c1nc2cc3c(cc2s1)OCCO3 | . | -2 | 46*! | 38 | -13
Cc1ccc(O)c(C(=O)c2cnc3c(c2)COc2ccc(C)cc2-3)c1 | 4 | -28 | 39* | 3 | -9
Cc1ccc(NC(=O)c2n[nH]nc2-c2ccccc2)cc1Cl | . | . | -6 | . | .
COc1ccc(OC)c(-c2cc(C(=O)NCCc3nc(-c4ccco4)cn3C)n(C)n2)c1 | . | . | 35* | . | .
COc1coc(C(=O)Nc2nc(-c3ccccn3)cs2)cc1=O | . | . | 87* | . | .
O=C(CSc1n[nH]c(-c2ccccn2)n1)Nc1ccc(Cl)cc1Cl | . | . | 23 | . | .
CCN1CCN(c2cc(N3CCN(C(=O)c4ccco4)CC3)c3c4c(onc24)-c2ccccc2C3=O)CC1 | -3 | -10 | 76* | 9 | .
Cc1c(Cl)cccc1S(=O)(=O)NCCn1ccnc1-c1ccccn1 | . | . | -27 | . | .
O=c1c2ccccc2nc2n1C(CSc1ccccc1)CS2 (stereo not given) | 3 | -33 | -2 | -20 | -1
NC(=O)c1ccc(NCCc2ccccc2)c([N+](=O)[O-])c1 | 6 | -10 | 5 | 2 | -36
Cc1nc(-c2ccc(N3CCN(C(=O)c4cc(-c5ccco5)[nH]n4)CC3)nc2)no1 | . | . | -5 | . | .
CC(C)(C)S(=O)(=O)c1ccc(NCc2ccc3c(c2)OCO3)nn1 | . | . | -7 | . | .
SMILES | SARS 3CLpro inh | PrP 5UTR inh | SSB-PriA inh | BJeLR viability | PrPC surface inh
O=c1c2ccccc2ncn1-c1ccc(Cl)cc1[N+](=O)[O-] | -1 | -11 | -1 | -3 | -29
COc1ccc(C)cc1NCc1ccc([N+](=O)[O-])cc1 | -8 | -13 | 40* | 3 | 11
Cc1oncc1C(=O)NCC1CCN(C(=O)c2ccccc2F)CC1 | . | . | -17 | . | .
COC(=O)c1cc2c(-c3ccccc3)c(C)c3ccccn3c-2c1C(=O)OC | 1 | -21 | 66* | 7 | -13
Cc1ccc(C)c(N2CCN(c3ccc(S(=O)(=O)Cc4ccc(Cl)cc4)nn3)CC2)c1 | . | . | -1 | . | .
COc1ccc(CCC(=O)Nc2cc(C)nn2-c2nc3c(cnn3-c3cccc(C)c3)c(=O)[nH]2)cc1 | . | . | -7 | . | .
COc1ccc(OC)c(Nc2nc(N)nc(CCl)n2)c1 | 0 | -25 | 2 | 121* | 4
COc1ccc(OC)c2sc(N(CCN(C)C)C(=O)c3ccc4ccccc4c3)nc12 | 5 | -4 | 54* | 4 | -6
COCCNC(=O)Cc1ccc(NC(=O)CCc2ccc(C(F)(F)F)cc2)cc1 | . | . | 8 | . | .
CCCNC(=O)c1ccc2c(=O)c(O)c(-c3ccc(F)cc3)[nH]c2c1 | . | -4 | 7 | -13 | .
COCCN1CCCc2ccc(NS(=O)(=O)c3ccc4c(c3)CCCC4)cc21 | . | . | 45* | . | .
